TDP1 cell noCPT: qHTS for Inhibitors of human tyrosyl-DNA phosphodiesterase 1 (TDP1): qHTS in cells in absence of CPT | 420,000 compounds, 15% hits | AID 686978, 2013 | Potency, µM (series often up to 46.2 µM), for inactives: at the top dose activity change, negative = growth inhibition, most hits filed as inhibitors | DT40 Tdp1-/- hTDP1 cells, no CPT, ATP luminescence, 48 h; further: nearly all actives have a fitted effect of over 55% in size
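Chicken DT40 Tdp1-/- cells complemented with human TDP1, screened without camptothecin (DMSO vehicle only), 400 cells/well. Compounds pin-transferred, cells incubated at 37 °C for at least 48 hr. Growth read as ATP-dependent luminescence (CellTiter-Glo, 30 min at RT).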
KB-3-1 tox: kills parental KB-3-1 adenocarcinoma cells; Potency, µM (series often up to 46.1 µM), usual class: cytotoxic; KB-3-1 viability, CellTiter-Glo ATP luminescence, 72 h; AID 1347075; 400,000 compounds, 1.4% hits; further: nearly all actives have a fitted effect of over 60% in size
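Multi-concentration cytotoxicity screen in KB-3-1 cells grown in DMEM lacking phenol red with 10% FBS. After 72 h at 37 °C with compound, ATP-dependent luminescence was recorded.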
HT1080 IDH1KD tx: toxicity to HT-1080 IDH1 knockdown cells (counter line); HT-1080 IDH1 knockdown viability, ATP luminescence, 48 h; Potency, µM (highest dose often 46.1 µM), for the others: at the top dose activity, negative = toxicity, hits mostly cytotoxic; 360,000 compounds, 2% hits;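 further: 0% = DMSO wells and -100% = cell-free medium wells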
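HT-1080-IDH1KD cells (IDH1 knocked down), 750/well in RPMI with 5% FBS, treated with compound 48 h at 37 degrees C. Viability by CellTiter-Glo luminescence, normalised to DMSO and no-cell wells; concentration-response curves classed.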
KB-V1 MDR tox: KB-V1 MDR subline cytotoxicity. KB-V1 MDR cells viability, CellTiter-Glo, 72 h. Potency, µM (top dose mostly 46.1 µM), actives largely listed as cytotoxic. 400,000 compounds, 3.4% hits; further: nearly all actives have a fitted effect of over 60% in size
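In this primary screen, KB-V1 cells overexpressing P-gp are incubated with library compounds (lowest to highest concentration) for 72 h at 37 degrees C before a luminescent ATP viability read.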
DT40 TDP1 CPT: DT40-hTDP1 cell growth loss with CPT; chicken DT40 Tdp1-/-;hTDP1 cells + 20 nM CPT, ATP luminescence, 48 h; Potency, µM (doses to about 46.2 µM), without a hit: at the highest dose activity change, negative = growth inhibition, most hits filed as inhibitors; 420,000 compounds, 12% hits; further: nearly all actives have a fitted effect of over 55% in size
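Cell growth measured by CellTiter-Glo luminescence after a minimum 48 h, 37 C compound exposure with 20 nM CPT in Tdp1-knockout DT40 cells stably expressing hTDP1, seeded 400/well; qHTS titration format.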
HT1080NT lethal: kills 2HG-producing HT-1080-NT fibrosarcoma cells; HT-1080-NT fibrosarcoma viability, CellTiter-Glo ATP luminescence, 48 h; Potency, µM (doses to about 46.1 µM), for inactives: top-dose activity, negative = less viability, most hits filed as cytotoxic; 360,000 compounds, 1.6% hits;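 further: NT is the 2HG producing partner of a matched IDH1 knockdown line; 0% = DMSO-treated cells and -100% = media-only wells without cells; nearly all actives have a fitted effect of over 55% in size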
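A 48-hour cytotoxicity screen used HT-1080-NT cells plated 2 hours before compound delivery. ATP-based CellTiter-Glo luminescence measured viability, normalized to DMSO and no-cell controls.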
An asterisk follows results filed as active; i = inactive; ? = inconclusive; · = not tested or not shown; [ ] = another dose, or the depositor's remark. The list is not random: actives were taken first. Their share in the collection is about 19%. The call rests on the fitted dose curve; in most records, active means well fitted curve in the direction sought with a large enough effect; inconclusive means small, poorly fitted or top-dose-only effect, or another doubt; inactive means no such curve, though single readings can be large; an effect the other way counts as inactive or inconclusive. Unless noted, on the % scale 0 is the no-effect control and ±100 the full control effect; potency means the concentration at half of the fitted maximal effect.

SMILES | TDP1 cell noCPT | KB-3-1 tox | HT1080 IDH1KD tx | KB-V1 MDR tox | DT40 TDP1 CPT | HT1080NT lethal
Cc1ccc(C(=O)CCC(=O)NCc2ccc(Cl)cc2)cc1 | -6% | i | 14% | i | -10% | 0%
CCCCn1nnnc1C(c1ccccc1)N1CCN(C(=O)c2ccco2)CC1 (centres undefined) | -20% | i | 3% | i | -5% | 14%
Cc1ccc(CNC(=O)c2cnn(-c3cccc(C)c3)c2C2CCN(C(=O)OC(C)(C)C)CC2)cc1 | 23µM* | ? | · | i | 16µM* | ·
O=C(N/N=C/c1cn(-c2cccs2)nc1-c1ccccc1)c1ccccc1Br | 23µM* | i | -29% | i | 23µM* | -15%
COc1cccc(OCC(O)CNC(C)c2ccccc2)c1 (centres undefined) | ? | i | ? | i | ? | -21%
Cc1nc2cc(-c3sccc3-n3cccc3)nn2c(C)c1C | 0% | i | 9% | 16µM* | -28% | 13%
CCOc1ccc(OCCN2CCCCC2)cc1 | -15% | i | 5% | ? | -26% | 13%
CC(C)Cn1c(=O)c2sccc2n2c(CCCC(=O)Nc3ccc(Cl)cc3)nnc12 | 18µM* | · | · | · | ? | ·
COc1ccc(NC(=O)C2CCN(S(=O)(=O)c3cc(-c4noc(C)n4)ccc3C)CC2)cc1 | ? | i | · | i | -27% | ·
Cc1cc(C(F)(F)F)n2nc(-c3sccc3-n3cccc3)cc2n1 | ? | i | 11% | i | -12% | 5%
Cc1c(C(=O)Nc2ccccc2)sc2nc(-c3ccccc3)cn12 | ? | i | -17% | ? | 18µM* | -17%
N#CC1=C(SCC(=O)NCc2ccccc2)NC(=O)CC1c1ccco1 (centres undefined) | 23µM* | i | 0% | i | ? | -5%
CCc1ccccc1NC(=O)CSc1nnc(COc2ccccc2Cl)o1 | -27% | i | · | i | -10% | ·
Cc1cc(C)nc(N/N=C/C2=C(O)CC(c3ccc(F)cc3)CC2=O)n1 (centres undefined) | 9.2µM* | i | ? | ? | 23µM* | -18%
Cc1csc(NC(=O)c2cc3c(C)nn(Cc4ccccc4Cl)c3s2)n1 | 16µM* | i | ? | i | ? | ?
COc1ccc(CNC(=O)Cn2c(=O)oc3cc(S(=O)(=O)N4CCCCCC4)ccc32)cc1 | 16µM* | i | · | ? | 13µM* | ·
CCCn1cc(CN2CCC(n3nccc3NC(=O)CCOc3ccccc3)CC2)c(C)n1 | 7% | i | 21% | i | 6% | 11%
CC(NC(=O)c1cccc(S(=O)(=O)N(C)c2ccccc2)c1)c1cccnc1 (centres undefined) | 18µM* | i | -4% | i | 18µM* | 2%
COc1cc(=O)n2c(c1C(=O)N(C)Cc1nonc1C)CCN(Cc1cc(C)ccc1C)CC2 | -30% | · | · | · | -1%[9.04 µM] | ·
CCOC(=O)c1c(C)c(C(=O)NCc2ccc(OC)cc2)c(C)n1CC | ? | i | · | i | 8% | ·
COC(=O)c1sccc1-n1cccc1C(=O)C(=O)Nc1ccc(F)cc1 | -10% | i | -7% | i | 10% | -16%
CCN(CC)C(=O)c1sc2c(c1C)c(=O)n(CCc1ccccc1)c(=O)n2Cc1cc(C)ccc1C | 2% | i | · | i | -1% | ·
COc1ccc2c(=O)c3c(=O)n(-c4ccccc4)c(-c4ccco4)nc3oc2c1 | ? | i | 14% | i | -20% | 22%
O=C(Nc1ccccc1)Nc1ccc(F)c([N+](=O)[O-])c1 | 16µM* | ? | 3% | ? | 16µM* | -4%
CC(=O)NCCNc1nc2cc(-c3ccc(C(=O)N4CCN(C)CC4)cc3)sc2c(=O)n1C | 1% | i | 19% | i | 9% | 13%
SMILES | TDP1 cell noCPT | KB-3-1 tox | HT1080 IDH1KD tx | KB-V1 MDR tox | DT40 TDP1 CPT | HT1080NT lethal
Cc1cccc(NC(=S)/N=C(\N)Nc2nc(C)c3cc(C)ccc3n2)c1 | 23µM* | i | -2% | 23µM* | 21µM* | -2%
CC1CCN(S(=O)(=O)c2ccc3c(c2)N(CC(=O)N2CCN(c4ccc(Cl)cc4)CC2)C(=O)CO3)CC1 | · | i | · | ? | · | ·
Cc1c(C(=O)Nc2nc3ccccc3[nH]2)oc2c(Cl)cccc12 | 16µM* | ? | -19% | ? | ? | -17%
Cc1ccc(OCCn2c(-c3ccc(Br)cc3)nc3ccccc3c2=O)cc1C | ? | i | · | i | ? | ·
Cc1ccc(NC(=O)/C(=C\c2ccc([N+](=O)[O-])cc2)NC(=O)c2ccccc2)cc1 | ? | i | -3% | i | ? | -13%
CCc1nn2c(=O)c(S(=O)(=O)Nc3ccc(Br)cc3F)c(C)nc2s1 | -25% | i | · | i | -28% | ·
OC(c1ccccc1)(c1ccc(F)cc1)C(c1ccccc1)N1CCOCC1 (centres undefined) | 18µM* | ? | -24% | i | 16µM* | ?
CCOC(=O)c1cn(-c2ccccc2)nc1-c1cccnc1 | -24% | ? | -1% | ? | -12% | 7%
O=C(NN1C(=O)C2CC=C(Cl)CC2C1=O)c1ccncc1 (centres undefined) | 10% | i | 4% | i | 5% | 6%
COc1ccc(CNC(=O)C2CCN(c3nc4ccccc4[nH]3)CC2)cc1OC | -26% | i | · | i | -16% | ·
Cc1ccc(O)c(Nc2nc3ccccc3c3nncn23)c1 | 9.2µM* | i | · | i | ? | ·
CCOC(=O)Cc1nnc(NC(=O)C(CC)Sc2nc(C)cc(=O)[nH]2)s1 (centres undefined) | 16µM* | i | 6% | i | ? | ?
COCCCNC(=O)c1cc(Sc2ccc(F)cc2)nc2ccccc12 | ? | i | -13% | ? | ? | -7%
CC(Oc1ccc2ccc(=O)oc2c1)C(=O)N1CCOCC1 (centres undefined) | -17% | i | 9% | i | 12% | 1%
CNC(=S)N1CCN(c2nc(-c3ccc(F)cc3)cs2)CC1 | ? | i | -10% | i | ? | -9%
